A selection: hits, their analogues and other compounds. The true share with any hit is near 5.3%.
Sfp inh = blocks B. subtilis Sfp PPTase activity; Biochemical Sfp PPTase activity, qHTS; Potency, µM, most hits filed as inhibitors; hit rate 3.5% among 310,000; AID 1490;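 also: the enzyme is Sfp with the accession as filed and its product quenches rhodamine fluorescence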
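Fluorescence-quenching assay: 15 nM Sfp-PPTase preincubated 15 min at room temperature with compound, then 5 uM rhodamine-CoA and 12.5 uM BHQ-2-labelled YbbR peptide added. Fluorescence (ex 525/em 598 nm) read at start and after 30 min; difference gives rate.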
Tau ThT inhib = tau fibrillization inhibition (ThT binding); recombinant tau K18 P301L, heparin-induced fibrillization, ThT fluorescence; AID 1460; hit rate 2.1% among 270,000; Potency, µM (top dose mostly 57.4 µM), most hits filed as inhibitors; also: nearly all actives have a fitted effect of over 55% in size
Target sequence (P10636 561-689 P618L limits assumed): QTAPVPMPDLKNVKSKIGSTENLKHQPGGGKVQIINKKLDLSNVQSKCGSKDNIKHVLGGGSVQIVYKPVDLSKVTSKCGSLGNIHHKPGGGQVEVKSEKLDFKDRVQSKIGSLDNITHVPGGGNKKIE
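Recombinant human tau K18 fragment […] carrying P301L, 15 uM unlabeled plus 0.24 uM Alexa 594-labeled, was fibrillized with 20 uM heparin in 100 mM sodium acetate pH 7 for 6 hr at 37 C; 30 uM ThT fluorescence read after 1 hr.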
FBPA coupling cs = counter-screen for Giardia aldolase inhibitors: coupling enzyme system; coupling enzyme system counterscreen, AmpLite Red fluorescence; activity change, negative = inhibition, % at 58.2 µM, hits read low; hit rate 0.67% among 290,000; in the data active = activity change below about -30%
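Compounds tested against the coupling enzymes alone at 57.5 uM final; readout was AmpLite Red fluorescence (525/598 nm) after 20 min at RT.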
Tau FP inhib = blocks human tau fibril formation measured by polarization; K18 P301L tau heparin fibrillization, Alexa594 FP, 6 h; Potency, µM (series often up to 57.7 µM), usual class: inhibitors; hit rate 0.39% among 280,000; AID 1468; also: nearly all actives have a fitted effect of over 55% in size
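Read-out: fluorescence polarization of Alexa 594-labeled tau (0.24 uM), 555 nm excitation, 632 nm emission. Mixtures held 15 uM unlabeled K18 P301L, compound and 20 uM heparin, pH 7 acetate buffer, incubated 6 hr at 37 C.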
JMJD2E inh = inhibitors of human JMJD2E histone demethylase. B2RXH2. JMJD2E catalytic domain, FDH-coupled NADH fluorescence (FDH is formaldehyde dehydrogenase). hit rate 1.6% among 230,000. Potency, µM (series often up to 57.1 µM), actives largely listed as inhibitors; active = well fitted inhibition curve with a large enough effect, not every such curve was filed as active; inconclusive = small, poorly fitted or top-dose-only effect, or another doubt; inactive = no such curve, though single readings can be large or run the other way; also: nearly all actives have a fitted effect of over 50% in size
Target sequence (B2RXH2 1-337 limits assumed): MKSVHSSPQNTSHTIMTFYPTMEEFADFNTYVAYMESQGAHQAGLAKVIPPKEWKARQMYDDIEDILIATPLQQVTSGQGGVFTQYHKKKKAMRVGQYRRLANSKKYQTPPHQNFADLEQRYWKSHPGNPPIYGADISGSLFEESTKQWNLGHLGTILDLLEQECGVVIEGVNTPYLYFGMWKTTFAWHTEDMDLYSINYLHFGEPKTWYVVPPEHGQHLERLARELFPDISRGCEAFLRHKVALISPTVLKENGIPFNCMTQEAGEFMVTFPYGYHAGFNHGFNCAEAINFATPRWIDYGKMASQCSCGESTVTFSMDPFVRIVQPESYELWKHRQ
Tau fluor cs = counter-screen for tau fibril formation inhibitors. hit rate 0.93% among 280,000. AID 1463. Potency, µM (doses to about 57.7 µM). tau K18 P301L Alexa594 fluorescence, heparin fibrillization; also: nearly all actives have a fitted effect of over 55% in size
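Human tau K18 P301L (15 uM unlabeled, 0.24 uM Alexa 594-labeled) in 100 mM sodium acetate pH 7 with 20 uM heparin, 6 hr at 37 C. ThT 30 uM added, 1 hr ambient; Alexa 594 FP and total fluorescence read at 555/632 nm.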
A number is an active result; n = inactive; u = inconclusive; x = no result given; ! = a repeat was not active; [ ] = another dose, or the depositor's remark. Unless noted, calls follow the shape of the dose curve; as a rule, active = well fitted curve in the direction sought with a large enough effect; inconclusive = small, poorly fitted or top-dose-only effect, or another doubt; inactive = no such curve, though single readings can be large; an effect the other way counts as inactive or inconclusive.

SMILES	Sfp inh	Tau ThT inhib	FBPA coupling cs	Tau FP inhib	JMJD2E inh	Tau fluor cs
COc1cc2c(C#N)c(N3CCOCC3)nc(N)c2c(N)n1	n	u	-51.7	n	u	n
CCCCCC[C@@H]([C@@H](C)O)n1cnc2c(N)ncnc21	n	n	n	n	13µM!	n
CCCOC1(NC(=O)c2ccccc2)C(C)=CC(=O)C=C1C	56µM	n	n	n	n	n
C[C@H](c1ccccc1)N1C(=O)[C@H]2[C@@H]3[C@H](O)[C@H](O)CC(=O)[C@H]3CC[C@H]2C1=O	n	n[11.5 µM]	n	n[11.6 µM]	x	n[11.6 µM]
CCN1C(C)=C(C)S/C1=C1\SC(=S)N(N)C1=O	20µM	u	n	n	n	n
C=C1C2CC[C@]3(CCC4[C@@]5(C)CCC[C@@]4(CN(CCO)C5)[C@@H]3C2)[C@@H]1O (stereo partly specified)	n	n	n	n	n	n
Cc1ccc(-c2nc3ccccc3[nH]2)cc1NC(=O)c1ccc2c(c1)OCO2	n	u	n	n	n	n
Cc1nn(-c2ccc(N3CCCCC3)nn2)c(C)c1CCC(=O)Nc1ccc(F)cc1F	x	u	x	n	x	n
CCCC[C@@H]1C[C@H]1C(NC(=O)c1ccco1)c1ccccc1 (stereo partly specified)	n	n	n	n	n	n
Cc1ccc2c(c1)N=C(c1ccccc1)CC(C(Cl)Cl)=N2	u	16µM	n	u	u	u
C/C(Cn1nnc([N+](=O)[O-])n1)=N\NC(=O)c1ccccc1O	n	n	-34.5	n	n	n
COc1ccc(Nc2nc(N)c(C(=O)c3ccc(F)cc3)s2)cc1	u	x	n	x	x	x
COc1ccc(-c2ccoc2)cc1C1C2C=CCC(C)C2C(=O)N1Cc1ccccc1 (stereo unspecified)	n	x	n	x	x	x
C=CCn1c(NC(=O)c2ccco2)c(S(=O)(=O)c2ccccc2)c2nc3ccccc3nc21	u	n	n	n	u	n
Cc1ccc2cc(C(c3nnnn3CC3CCCO3)N3CCc4ccccc4C3)c(=O)[nH]c2c1 (stereo unspecified)	10µM	n	-38	n	u	n
CCCCC1OC23CCCCC2C(C#N)(C#N)C1(C#N)C(=N)O3 (stereo unspecified)	n	n	-45	n	n	n
Cc1ccc(/C=C2\C(=O)Nc3ccccc32)o1	15.8µM	n	n	n	n	n
CCCCCCCCCCOC(=O)Cn1c(COc2ccc(Cl)cc2)[n+](C)c2ccccc21	25µM	x	n	x	x	x
O=C(Nc1ccc(Cl)c(Cl)c1)Nc1ccc(N2CCCC2)c(S(=O)(=O)Nc2ccccc2Cl)c1	n	u	n	n	u	4µM[quencher]
Cc1cc(O)c(C(C)C)cc1N=Nc1ccccc1C(=O)O	n	6.3µM	n	n	n	n
COc1ccc(N/N=C(\C=N\O)C(=O)c2ccc(OC)cc2)cc1	n	12.6µM	n	n	n	u
Cc1n[nH]c(=S)n1/N=C/c1ccc(-c2ccccc2[N+](=O)[O-])o1	8.91µM	u	n	n	n	n
Cc1ccc(CNC(=O)[C@H]2C[C@@H]2[C@H](NP(=O)(c2ccccc2)c2ccccc2)c2ccccc2)o1	35µM	u	n	n	n	n
COC(=O)C1=C(C(=O)OC)C(c2cc(Cl)ccc2O)c2sc(=O)[nH]c2S1 (stereo unspecified)	79µM	25µM	x	n	n	u
CCc1ccc(NC(=O)CC2C(=O)N(c3cccc(C)c3)C(=O)N2Cc2cccs2)cc1 (stereo unspecified)	x	n	x	n	x	n
SMILES	Sfp inh	Tau ThT inhib	FBPA coupling cs	Tau FP inhib	JMJD2E inh	Tau fluor cs
CC(=O)OC[C@H]1O[C@@H](O/N=C(\C)CCN2CCCCc3nc(C)c(C)cc32)[C@H](OC(C)=O)[C@@H](OC(C)=O)[C@H]1OC(C)=O	n	n[11.5 µM]	n	n[11.6 µM]	x	n[11.6 µM]
O=C(NC1CCCCC1)c1nn2c(C(F)(F)F)cc(-c3ccco3)nc2c1Br	50.1µM	n	n	n	n	n
O=c1ccc(=O)n(-c2ccccc2)[nH]1	50µM	n	n	n	n	n
N#Cc1c(NC(=O)/C=C/c2ccco2)sc2c1CCCC2	u	u	n	n	u	n
CCOC(=O)c1[nH]c2ccccc2c1NC(=O)c1ccc(OCC)cc1	x	n	x	n	x	n
N#C/C(=C\c1ccc(O)c(O)c1)C(=O)OCCc1cccs1	n	14µM	n	n	22µM	18µM[quencher]
CC(=O)Nc1ccc(C2NC(C(=O)O)CCC2C)cc1 (stereo unspecified)	n	n[11.5 µM]	n	n[11.6 µM]	x	n[11.6 µM]
O=c1cc(-c2ccccc2O)oc2ccc3ccccc3c12	n	u	n	u	n	n
Cc1cccc(N2C(S)=C(C#N)C(=O)NC23CCCCC3)c1	79µM	32µM	n	u	n	n
CC/C(=N/Nc1ccccc1C)c1cnnc(SC)n1	u	3.5µM	n	u	n	n
CCCN1CCN(CCCNC(=O)c2ccc3c(Cl)c4c(nc3c2)CCCC4)CC1	n	x	n	x	x	x
COc1ccc(C2C(=O)N(C3CCC(C)CC3)CC(=O)N2Cc2ccc(C)cc2)cc1OC (stereo unspecified)	x	n	x	n	x	n
Cc1cccc(NC(=O)Cn2c(=O)n(Cc3ccccc3)c(=O)c3oc4ccccc4c32)c1C	x	n	x	u	x	n
Cc1c(C(=O)Nc2ccncc2)sc2nc(-c3ccccc3)cn12	n	n	n	n	u	n
COC(=O)C1=C[C@@H](C(=O)OC)[C@@H]2C3=C(C(=O)C2(C)C)[C@H](C)n2c(=O)n(C)c(=O)n2[C@@H]3C1	n	x	n	x	x	x
Clc1ccc(OCCN2CCOCC2)cc1	n	x	n	x	x	x
O=C(CSc1nc2ccccc2c(=O)n1-c1ccc(F)cc1F)c1c[nH]c2ccccc12	n	u	n	28.2µM	n	u
CCOC(=O)N1CCc2c(sc3c2c(=O)n(-c2ccc(Cl)cc2)c(=O)n3CC(=O)Nc2ccccc2)C1	x	n	x	n	x	n
Nc1cc(S(=O)(=O)Nc2ccc(Cl)cc2)ccc1N1CCOCC1	20µM	n	n	n	n	n
OC[C@@H]1[C@@H](c2ccccc2)C(c2ccc(F)cc2)=NN1c1ccccc1	n	u	n	u	x	10µM[quencher]
Cn1cc(/C=C2\SC(=S)N(NC(=O)c3ccccc3Cl)C2=O)c2ccccc21	n	1.12µM	n	n	n	n
Nc1nc(N)c2nc(-c3ccccc3)c(N)nc2n1	n	n	n	n	u	n
CC12C=C(/C=C/CCc3ccco3)C(C)(C1)C(CCc1ccco1)CC2=O (stereo unspecified)	u	u	n	n[11.6 µM]	x	n[11.6 µM]
COc1ccc(/C=C/C(=O)c2cc(Cl)ccc2O)c(OC)c1	u	16µM	n	n	n	n
O=C(CS(=O)(=O)c1cccc2nsnc12)N1CCN(c2cccc(C(F)(F)F)c2)CC1	x	n	x	n	x	n

Compound activity as filed in PubChem BioAssay.
